The values below come from PubChem BioAssay (NCI).

SMILES strings stand for the structures. Compounds without any hit were thinned out: in the full panel of roughly 83,000, 20% have a hit.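 Negative percent growth values reflect cell death: -40 means 40% of the cells present at the start died, and -100 means all died.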 A number with no mark means an inactive call. Calls of active or inactive are those of the source. Rule for the calls: active = growth percent below 10; inactive = the rest.

In the assay the test system is LOX IMVI melanoma. Put plainly: NCI-60 one-dose screen, 48 h (100 = growth as untreated, 0 = no growth, -100 = all killed). The conditions noted are these: 10 µM unless noted.
Regarding `CCN(CC)CCOc1ccc(-c2c(-c3ccccc3)c(=O)oc3ccccc23)cc1`, the growth was 81.3%.
Regarding `COc1ccc2c(O)c(/C=C3\N=Nc4ccccc43)oc2c1C[C@@H]1CCNC[C@H]1F`, the growth was -82.7% (active).
`COc1cc(OC)cc(C2=C3CC[C@@H]4[C@H](CC[C@]5(C)C(=O)CC[C@@H]45)C3=CC3C(O)c4cccnc4N4C(=O)COC234)c1` (some centres not stated): the growth is 95.9%.
The result for `CC(=O)N1N=C(c2ccc(Nc3nc(Nc4ccc(Cl)cc4)nc(Nc4ccc(Cl)cc4)n3)cc2)CC1c1ccco1` (configuration not stated) reads 95.7%; that for `CCS/C(Nc1ccccc1)=C(\C#N)C(=O)N/N=C/c1ccc(Cl)cc1Cl`, 34.4%; that for `CCOC(=O)C(=Cc1cccc(Cl)c1)C(=O)OCC`, -65.1% (active).
Under `CN[C@]12CC3(C=CC(=O)C=C3)O[C@@]1(Cc1ccc(OC)cc1)N(C)C(=O)N2` stands -50% (active).
